miR122 inh = miR-122 suppressors via Renilla sensor increase, primary screen, cell-based, Huh7 psiCHECK-miR122, Renilla luciferase, single point; activation, % at 12.5 µM; actives 0.14% (n = 340,000); 48 h;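 active = mean activation of 30% or more, with every replicate also reaching 30%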;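 note: 0% = median of neutral control wells and 100% = median of positive control wells; higher luciferase signal means stronger suppression of miR-122 activity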
Active calls of the source: *. Only a selection was taken, and hits are over-represented in it overall.

SMILES	miR122 inh
CCCC#Cc1cnc2c(c1)C(=O)N([C@H](C)CO)C[C@H](C)[C@@H](CN(C)C(=O)C1CC1)O2	-10
COc1ccc(C(=O)N[C@H](C(=O)Nc2nc3ccccc3[nH]2)C(C)C)cc1	-117
Cc1ccc(S(=O)(=O)N(C)C[C@H]2Oc3cc(C#CC4CCCC4)ccc3S(=O)(=O)N([C@@H](C)CO)C[C@H]2C)cc1	-61
COc1ccc(NC(=O)Nc2ccc3c(c2)OC[C@@H](C)NC[C@@H](C)[C@@H](OC)CN(C)C3=O)cc1	3
C[C@H](CO)N1C[C@H](C)[C@H](CN(C)Cc2ccccc2)Oc2ncc(-c3cccc(C#N)c3)cc2C1=O	-5
C[C@H](CO)N1C[C@H](C)[C@@H](CN(C)CC2CCCC2)Oc2ncc(-c3cccc(F)c3)cc2C1=O	-4
COc1ccccc1-c1cnc2c(c1)C(=O)N([C@H](C)CO)C[C@H](C)[C@H](CN(C)Cc1ccccc1)O2	-2
CC(C)C#Cc1ccc2c(c1)O[C@@H](CN(C)CC1CCCC1)[C@H](C)CN([C@H](C)CO)S2(=O)=O	-2
COc1ccc(CN(C)C[C@H]2OCCCC[C@H](C)Oc3ccc(NC(=O)Nc4ccc(C(F)(F)F)cc4)cc3C(=O)N([C@@H](C)CO)C[C@@H]2C)cc1	31*
C[C@@H]1CN([C@@H](C)CO)C(=O)c2cc(C3=CCCCC3)cnc2O[C@@H]1CN(C)Cc1cccc(F)c1	-2
CO[C@H]1CN(C)C(=O)c2ccc(NC(=O)Nc3ccc(Cl)cc3)cc2OC[C@@H](C)N(C)C[C@H]1C	-1
CC(C)CC#Cc1ccc2c(c1)O[C@@H](CN(C)C(=O)NC1CCCC1)[C@@H](C)CN([C@@H](C)CO)S2(=O)=O	-14
COc1ccccc1-c1cnc2c(c1)C(=O)N([C@H](C)CO)C[C@@H](C)[C@@H](CN(C)Cc1ccccc1)O2	-3
C[C@H]1CN([C@@H](C)CO)S(=O)(=O)c2ccc(-c3cccc(C#N)c3)cc2O[C@H]1CN(C)C(=O)Nc1ccccc1F	-4
C[C@H](CO)N1C[C@H](C)[C@H](CN(C)C(=O)Nc2ccc3c(c2)OCO3)Oc2ncc(-c3cccc(C(F)(F)F)c3)cc2C1=O	33*
C[C@H](CO)N1C[C@H](C)[C@@H](CN(C)Cc2ccc3c(c2)OCO3)Oc2c(NC(=O)Nc3ccccc3)cccc2C1=O	-95
C[C@H]1CN([C@@H](C)CO)S(=O)(=O)c2ccc(-c3ccc(C(=O)N(C)C)cc3)cc2O[C@@H]1CN(C)C(=O)C1CCOCC1	-9
CCC(=O)N(C)C[C@@H]1Oc2cc(C#C[C@H](C)O)ccc2S(=O)(=O)N([C@H](C)CO)C[C@H]1C	4
COc1ccc(-c2cc(C3CCN(c4ccc(C(C)=O)cc4[N+](=O)[O-])CC3)[nH]n2)cc1	45*
C[C@@H]1CN([C@H](C)CO)C(=O)c2cc(-c3cccc(C#N)c3)cnc2O[C@H]1CN(C)C(=O)C1CCCCC1	4
COc1ccc(C#Cc2ccc3c(c2)O[C@@H](CN(C)C(=O)NC2CCCCC2)[C@H](C)CN([C@@H](C)CO)S3(=O)=O)cc1	-17
C[C@@H]1CN([C@H](C)CO)S(=O)(=O)c2ccc(C#C[C@@H](C)O)cc2O[C@@H]1CN(C)C(=O)c1ccncc1	8
Cc1ccc(S(=O)(=O)c2ccc([N+](=O)[O-])cn2)cc1	33*
C[C@H](CO)N1C[C@H](C)[C@H](CN(C)C(=O)c2ccccn2)Oc2ncc(C#Cc3ccccc3)cc2C1=O	3
COCC(=O)Nc1ccc2c(c1)C(=O)N(C)C[C@@H](OC)[C@H](C)CN(C(=O)COC)[C@H](C)CO2	-2
SMILES	miR122 inh
COCC#Cc1ccc2c(c1)O[C@H](CN(C)C(=O)COC)[C@H](C)CN([C@@H](C)CO)S2(=O)=O	13
CCCNC(=O)Nc1ccc2c(c1)C(=O)N(C)[C@H]1CC[C@@H](CC(=O)NCC3CCCCC3)O[C@@H]1CO2	42*
O=C(CCCCCN1C(=O)c2ccccc2C1=O)NCc1ccccn1	35*
COCC#Cc1ccc2c(c1)O[C@@H](CN(C)Cc1cncnc1)[C@H](C)CN([C@H](C)CO)S2(=O)=O	-6
CO[C@H]1CN(C)C(=O)c2cc(NS(=O)(=O)CC(F)(F)F)ccc2OC[C@@H](C)N(C)C[C@H]1C	1
CC(C)C#Cc1ccc2c(c1)O[C@H](CN(C)C(=O)NC(C)C)[C@@H](C)CN([C@H](C)CO)S2(=O)=O	-88
C[C@H]1CN([C@@H](C)CO)C(=O)c2cc(NC(=O)NC3CCCCC3)ccc2O[C@@H]1CN(C)C(=O)Nc1ccccc1	-93
COc1ccc(C#Cc2ccc3c(c2)O[C@H](CN(C)C)[C@@H](C)CN([C@H](C)CO)S3(=O)=O)cc1	-7
CO[C@H]1CN(C)C(=O)c2cc(NC(=O)C3CCOCC3)ccc2OC[C@@H](C)N(C)C[C@@H]1C	-4
COc1ccccc1S(=O)(=O)N(C)C[C@@H]1Oc2cc(/C=C/c3ccccc3)ccc2S(=O)(=O)N([C@H](C)CO)C[C@@H]1C	8
CO[C@@H]1CN(C)C(=O)c2cc(NC(=O)Cc3ccccc3)ccc2OC[C@H](C)N(C)C[C@H]1C	0
C[C@@H]1CN([C@H](C)CO)C(=O)c2cc(-c3ccccc3F)cnc2O[C@H]1CN(C)C(=O)C1CCCCC1	13
C[C@H](CO)N1C[C@H](C)[C@H](CN(C)Cc2ccc(F)cc2)Oc2ncc(-c3ccccc3)cc2C1=O	1
CC(=O)Nc1ccc(-c2cc(-c3ccc(NC(C)=O)cc3)nc(-c3ccc(NC(C)=O)cc3)n2)cc1	32*
COc1ccc(-c2cnc3c(c2)C(=O)N([C@H](C)CO)C[C@H](C)[C@@H](CN(C)Cc2ccccn2)O3)cc1	-3
C[C@@H]1CN([C@@H](C)CO)C(=O)c2cc(-c3cccc(F)c3)cnc2O[C@@H]1CN(C)C(=O)c1cccc(F)c1	5
CNC[C@H]1Oc2cc(C#CCC3CCCC3)ccc2S(=O)(=O)N([C@@H](C)CO)C[C@@H]1C	-14
CCCC(=O)Nc1ccc2c(c1)C(=O)N(C)[C@@H]1CC[C@H](CC(=O)NCC(F)(F)F)O[C@H]1CO2	37*
CCCNC(=O)N(C)C[C@H]1Oc2ncc(C#C[C@@H](C)O)cc2C(=O)N([C@H](C)CO)C[C@H]1C	5
COCC(=O)Nc1ccc2c(c1)C(=O)N(C)[C@@H]1CC[C@H](CC(=O)NCCCN(C)C)O[C@H]1CO2	45*
Cc1noc(C)c1NC(=O)N(C)C[C@@H]1Oc2ncc(C#Cc3ccc(F)cc3)cc2C(=O)N([C@H](C)CO)C[C@@H]1C	6
COc1ccc(S(=O)(=O)N(C)C[C@@H]2Oc3cc(-c4cccc(F)c4)ccc3S(=O)(=O)N([C@H](C)CO)C[C@H]2C)cc1	39*
Cc1nn(Cc2ccc(Cl)c(Cl)c2)c(C)c1NC(=O)c1sc2ccccc2c1Cl	32*
C[C@@H]1CN([C@H](C)CO)C(=O)c2cc(-c3cccnc3)cnc2O[C@@H]1CN(C)S(C)(=O)=O	-4
CSc1cccc(NS(=O)(=O)c2ccccc2)c1	35*
CCOC(=O)CSc1nc2ccccc2c(=O)n1CC1CCC(C(=O)NCc2ccco2)CC1 (stereo not drawn)	-138
C[C@H]1CN([C@@H](C)CO)C(=O)c2cc(/C=C/c3ccccc3)cnc2O[C@H]1CN(C)C(=O)c1cccnc1	-22
C[C@@H]1CN([C@@H](C)CO)C(=O)c2cc(-c3ccc(F)cc3)cnc2O[C@@H]1CN(C)Cc1cccnc1	-51
C[C@@H]1CN([C@H](C)CO)S(=O)(=O)c2ccc(-c3ccc(C(=O)N(C)C)cc3)cc2O[C@H]1CN(C)C(=O)C1CCOCC1	-15
CCCC(=O)Nc1ccc2c(c1)C(=O)N(C)C[C@H](OC)[C@H](C)CN(CCC)[C@H](C)CO2	0

High-throughput results as filed in PubChem.
